Results filed as inconclusive are left out. Values without a mark were called inactive. Activity calls are given as the source filed them. The call rests on the fitted dose curve.
experiment: p53 small molecule agonists, cell-based qHTS assay with human liver microsomes: qHTS cell viability counter screen (AID 1963579); conditions: p53RE-bla HCT-116 viability, ATP luminescence, 16 h, HLM; series mostly up to 66 µM; activity change, negative = cytotoxicity: at the top concentration
In short: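 Seed p53RE-bla cells at 4,000 per well; incubate 5 h at 37 C; add compound, human liver microsomes and NADPH; incubate 16 h at 37 C; add CellTiter-Glo; after 30 min at room temperature, read luminescence.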
Further: nearly all actives have a fitted effect of over 45% in size.
On the % scale 0 is the no-effect control and ±100 the full control effect.

Row | SMILES | activity change, negative = cytotoxicity
1 | O=C(c1ccc(F)cc1)C1CCN(CCn2c(=S)[nH]c3ccccc3c2=O)CC1 | -4.5% [at 30.3 µM]
2 | Clc1ccc(Cn2c(CN3CCCC3)nc3ccccc32)cc1 | -13.1% [at 30.3 µM]
3 | CCCCCCCCCCCCCCCCCCCl | 1.68% [at 5.99 µM]
4 | Cc1cc(Nc2ccc(O)cc2)ccc1N | 4.11%
5 | c1cc(CN2CCCCC2)cc(OCCCNc2nc3ccccc3s2)c1 | 0% [at 30.3 µM]
6 | COC(=O)C1=C(C)NC(C)=C(C(=O)O[C@@H]2CCCN(Cc3ccccc3)C2)[C@@H]1c1cccc([N+](=O)[O-])c1 | -6.38% [at 30.3 µM]
7 | O=[N+]([O-])c1ccc(O/N=C/c2cc(Br)c(O)c(Br)c2)c([N+](=O)[O-])c1 | 18.7%
8 | CCCCCCC(C)OC(=O)COc1nc(F)c(Cl)c(N)c1Cl (stereo not given) | -15.4%
9 | COC(=O)C1=C(C)NC(COC(N)=O)=C(C(=O)OC(C)C)C1c1cccc(Cl)c1Cl (stereo not given) | -13.7% [at 30.3 µM]
10 | c1ccc(Cc2ccccc2)cc1 | -16.9%
11 | O=C(Nc1ccc(Cl)cc1)Nc1ccc(Cl)c(C(F)(F)F)c1 | -6.03% [at 30.3 µM]
12 | Oc1c(I)cc(Cl)c2cccnc12 | -37.6%
13 | CCN(CC)CCNc1ccc(CO)c2sc3ccccc3c(=O)c12 | -4.7% [at 30.3 µM]
14 | CCOc1ccc(N=Nc2ccc(/C=C/c3ccc(N=Nc4ccc(OCC)cc4)cc3S(=O)(=O)O)c(S(=O)(=O)O)c2)cc1 | 5.32%
15 | CN(C)CCCN1c2ccccc2Sc2ccc(C(F)(F)F)cc21 | 3.62% [at 30.3 µM]
16 | CCCCCC[C@@H](O)C/C=C\CCCCCCCC(=O)O | -5.05%

experiment: p53 small molecule agonists, cell-based qHTS assay with rat liver microsomes: qHTS cell viability counter screen (AID 1963580); conditions: p53RE-bla HCT-116 + rat microsomes, ATP viability, 16 h; series mostly up to 66 µM; activity change, negative = cytotoxicity: at the top concentration; further: potency means the concentration at half of the fitted maximal effect
In short: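 Cytotoxicity counter screen: intracellular ATP read by CellTiter-Glo luminescence in the p53 reporter wells. HCT-116 p53RE-bla cells were treated for 16 h at 37 C alongside rat liver microsomes and NADPH, each 0.5 mg/mL final.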

Row | SMILES | activity change, negative = cytotoxicity | Potency
17 | Nc1cccc2c(N)cccc12 | -5.22% | 
18 | O=C(OC[C@H]1O[C@@H](OC(=O)c2cc(O)c(O)c(OC(=O)c3cc(O)c(O)c(O)c3)c2)[C@H](OC(=O)c2cc(O)c(O)c(OC(=O)c3cc(O)c(O)c(O)c3)c2)[C@@H](OC(=O)c2cc(O)c(O)c(OC(=O)c3cc(O)c(O)c(O)c3)c2)[C@@H]1OC(=O)c1cc(O)c(O)c(OC(=O)c2cc(O)c(O)c(O)c2)c1)c1cc(O)c(O)c(OC(=O)c2cc(O)c(O)c(O)c2)c1 | 7.08% [at 13.5 µM] | 
19 | CCOC(=O)COc1ccc2c(C)c(CCN(CC)CC)c(=O)oc2c1Cl | -10.8% [at 30.3 µM] | 
20 | Cc1cccc(C)c1NC(=O)CN1CCN(CCCC(c2ccc(F)cc2)c2ccc(F)cc2)CC1 | -3.92% [at 30.3 µM] | 
21 | O=C(Nc1cccc([N+](=O)[O-])c1)c1cc2ccccc2cc1O | 1.01% | 
22 | CC(CN)CC(C)(C)CCN (stereo not given) | 4.09% [at 172 µM] | 
23 | Cc1cc(NC(=O)C(=O)O)cc(C)c1Oc1ccc(O)c2c1CCC2 | -2.56% | 
24 | Cc1cc(=O)oc2cc(N(C)C)ccc12 | -15.8% | 
25 | CCCCCOc1ccccc1/C(=C\SC)n1ccnc1 | 4.77% [at 30.3 µM] | 
26 | c1cc(OCC2CO2)cc(OCC2CO2)c1 (stereo not given) | -0.0449% | 
27 | CCCCNCCCC | 4.18% | 
28 | O=C(c1ccc(F)cc1)C1CCN(CCn2c(=S)[nH]c3ccccc3c2=O)CC1 | 0.879% [at 30.3 µM] | 
29 | Clc1ccc(Cn2c(CN3CCCC3)nc3ccccc32)cc1 | -6.64% [at 30.3 µM] | 
30 | CCCCCCCCCCCCCCCCCCCl | 2.02% [at 5.99 µM] | 
31 | Cc1cc(Nc2ccc(O)cc2)ccc1N | -4.28% | 
32 | c1cc(CN2CCCCC2)cc(OCCCNc2nc3ccccc3s2)c1 | 0.241% [at 30.3 µM] | 
33 | COC(=O)C1=C(C)NC(C)=C(C(=O)O[C@@H]2CCCN(Cc3ccccc3)C2)[C@@H]1c1cccc([N+](=O)[O-])c1 | -16% [at 30.3 µM] | 
34 | O=[N+]([O-])c1ccc(O/N=C/c2cc(Br)c(O)c(Br)c2)c([N+](=O)[O-])c1 | -0.269% | 
35 | CCCCCCC(C)OC(=O)COc1nc(F)c(Cl)c(N)c1Cl (stereo not given) | -12.1% | 
36 | CC(O)C#CC(C)O (stereo not given) | -26.5% | 
37 | COC(=O)C1=C(C)NC(COC(N)=O)=C(C(=O)OC(C)C)C1c1cccc(Cl)c1Cl (stereo not given) | -6.56% [at 30.3 µM] | 
38 | c1ccc(Cc2ccccc2)cc1 | 1.67% | 
39 | O=C(Nc1ccc(Cl)cc1)Nc1ccc(Cl)c(C(F)(F)F)c1 | -18.2% [at 30.3 µM] | 
40 | S=c1[nH]c2ccccc2s1 | -12.7% | 
41 | Oc1c(I)cc(Cl)c2cccnc12 |  | 14.1 µM (active)
42 | CCN(CC)CCNc1ccc(CO)c2sc3ccccc3c(=O)c12 | -19.5% [at 30.3 µM] | 
43 | CCOc1ccc(N=Nc2ccc(/C=C/c3ccc(N=Nc4ccc(OCC)cc4)cc3S(=O)(=O)O)c(S(=O)(=O)O)c2)cc1 | 0.4% | 
44 | CN(C)CCCN1c2ccccc2Sc2ccc(C(F)(F)F)cc21 | -0.495% [at 30.3 µM] | 
45 | CCCCCC[C@@H](O)C/C=C\CCCCCCCC(=O)O | 11.6% | 

Source: PubChem BioAssay (Tox21)
